Assay outcomes (PubChem)
Pf growth 96h: P. falciparum growth inhibition at 96 hour, primary screen for plastid delayed-death inhibitors | P. falciparum luciferase reporter growth, 96 h | Potency, µM (top dose mostly 28.7 µM), for the others: at the top dose activity change, negative = inhibition, usual class: inhibitors | 6.9% of 320,000 active | AID 504834; active = well fitted inhibition curve with a large enough effect; inconclusive = small, poorly fitted or top-dose-only effect, or another doubt; inactive = no such curve, though single readings can be large or run the other way; note: % is set by controls: 0 for no effect and ±100 for the full control effect
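Plates of compound plus infected erythrocytes (2% hematocrit, 0.05% parasitemia final) incubate 96 hours, 37 C, 5% CO2. Detection reagent added; reduced luminescence from the parasites' luciferase reporter flags inhibition.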
SARS PLP yeast: inhibitors of SARS-CoV papain-like protease in yeast | S. cerevisiae expressing SARS-CoV PLpro, growth rescue | Potency, µM (series often up to 32.9 µM), inactives show at the highest dose activity, positive = growth rescue, most hits filed as activators | 0.19% of 330,000 active | AID 485353; note: 0% is about no effect; nearly all actives have a fitted effect of over 55% in size
RE007 growth inh: less growth of the S. pombe RE007 Vpr strain | S. pombe RE007 Vpr strain, BacTiter-Glo ATP luminescence, 24 h | Potency, µM (highest dose often 92.2 µM), for inactives: at the highest dose activity change, negative = less growth, usual class: inhibitors | 0.21% of 360,000 active | AID 651644; active = well fitted falling curve with a large enough effect; inconclusive = small, poorly fitted or top-dose-only effect; inactive = no such curve, though single readings can be large or run the other way; note: % is set by controls: 0 for no effect and ±100 for the full control effect; nearly all actives have a fitted effect of over 50% in size
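Fission yeast strain RE007, carrying one chromosomally integrated HIV-1 vpr copy, was seeded at OD 0.01 in PMG+AL medium with 23 nL pinned compound. After 24 h at 30 °C and 99% humidity, viability was read by BacTiter-Glo luminescence.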
NS1 inh: inhibitors of influenza NS1 protein function | Potency, µM (titrated, usually from 46.1 µM), inactives show at the highest dose activity, positive = more growth | 0.4% of 270,000 active; note: actives are rising curves; nearly all actives have a fitted effect of over 50% in size
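Growth recovery, yeast-based: influenza A NS1 expressed in S. cerevisiae causes slow growth, and suppressors are detected by OD600. The parent strain without NS1 is used as positive control.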
Pf growth 48h: P. falciparum growth inhibition at 48 hours (one generation); P. falciparum luciferase growth in erythrocytes, 48 h; 5.9% of 310,000 active; Potency, µM (highest dose often 28.7 µM), without a hit: top-dose activity change, negative = inhibition, usual class: inhibitors; AID 504832; active = well fitted inhibition curve with a large enough effect; inconclusive = small, poorly fitted or top-dose-only effect, or another doubt; inactive = no such curve, though single readings can be large or run the other way; note: % is set by controls: 0 for no effect and ±100 for the full control effect
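Luminescence readout; reporter = integrated firefly luciferase in P. falciparum. RBC culture at 2% hematocrit, 0.1% parasitemia final, 37 C/5% CO2; decreased signal taken as growth inhibition.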
* hit, by the source's call; ? = inconclusive; . = no result shown; [ ] = dose if it differs, or a comment. An excerpt weighted towards active compounds, which were near 9.5% of everything screened. Unless noted, calls come from the whole dose curve. Potency is the fitted concentration of half-maximal effect.

SMILES	Pf growth 96h	SARS PLP yeast	RE007 growth inh	NS1 inh	Pf growth 48h
Cn1c(/C=N/Nc2nc3ccccc3[nH]2)nc2ccccc21	?	-18.5%	?	.	-17.1%
CC(C)(C)OC(=O)[C@H](Cc1ccccc1)NC(=O)c1nc[nH]c1C(=O)N[C@@H](Cc1ccccc1)C(=O)OC(C)(C)C	?	-4.9%	6.7%	10.4%	11.7µM*
COC(=O)[C@]12CCCCC=C1N(CCC1=CCCCC1)C(=O)[C@H](CC(=O)N1CCN(C(=O)C3CC3)CC1)C2	.	.	-0.3%	.	.
COc1ccc(N2C3=C(CC4=C2CC(C)(C)CC4=O)C(=O)CC(C)(C)C3)cc1	13.1µM*	1.4%	-21.2%	20.4%	9.28µM*
O=C(Cc1cccc(NC(=O)C2CCCN(C(=O)C3CCCCC3)C2)c1)Nc1cccc(C(=O)N2CCCC2)c1 (stereo not drawn)	?	0.6%	-4.4%	.	4.15µM*
O=C(/C=C/Nc1ccccc1)c1ccccc1	7.38µM*	-22.4%	?	-35.8%	.
CCCCc1ccccc1NC(=S)NC1CCCC1	?	6.8%	-0.5%	-71.5%	9.28µM*
CC(C)(C)c1ccc(O)c(N)c1	13.1µM*	-0.7%	.	9.4%	?
O=c1[nH]ncc2c3ccccc3n(Cc3cccc(Cl)c3)c12	24.1%	-2.0%	3.3%	.	?
CC1=CC(C)(C)N(S(=O)(=O)c2ccc(C)cc2)c2ccccc21	10.4µM*	-25.0%	-12.6%	-5.3%	.
CCCc1nnc(SCC(=O)Nc2nccs2)o1	8.5%	.	-21.0%	1.8%	9.28µM*
Cc1ccc(C(=O)c2c(C)oc3c2C(=O)C(=O)c2ccccc2-3)cc1	?	-42.6%	25.1µM*	-97.1%	?
Cc1ccc2cc(CN(Cc3cccs3)Cc3nnnn3C(C)(C)C)c3nnnn3c2c1	7.8%[5.75 µM]	-2.7%	.	-4.3%	-19.7%
CC(C)(C)Nc1nc(NCc2cccnc2)nc(N2CCOCC2)n1	?	10.0%	8.5%	0.6%	5.22µM*
COc1ccc(Cn2nnnc2CN2CCc3ccccc3C2)cc1	13.1µM*	-3.6%	14.7%	-17.0%	.
CCCCn1c(N)c(N(CC)C(=O)c2ccc(C#N)cc2)c(=O)[nH]c1=O	-0.7%	-1.3%	7.7%	-5.0%	15.3%
O=C(NC1CCCCCCC1)c1cnccn1	-9.0%	-0.9%	25.3%	-0.4%	.
CCOC(=O)CC(NC(=O)C(Cc1ccc(N(CCCl)CCCl)cc1)NC(C)=O)C(=O)OCC (stereo not drawn)	10.6%	0.4%	-11.6%	-15.8%	9.28µM*
CCNC(=O)CC1C(=O)N(c2ccc(F)cc2)C(=S)N1CCc1ccncc1 (stereo not drawn)	?	-5.8%	5.2%	.	13.1µM*
CCn1cc(C(=O)NN)c(=O)c2cc(F)c(N3CCN(C)CC3)cc21	11.7µM*	-3.7%	-18.1%	-1.2%	?
CC(C)NC(=O)C(c1ccc(F)cc1)N(Cc1ccco1)C(=O)CCC(=O)Nc1ccccn1 (stereo not drawn)	-17.4%	0.8%	-19.7%	-9.5%	-9.2%
Cc1ccc(-c2csc(NC(=S)NC(=O)c3ccco3)n2)cc1	?	6.2%	-7.4%	4.6%	59.9%
COc1ccccc1OCCNc1ccc(S(=O)(=O)N2CCCC2)cn1	0.0%	-2.5%	-17.4%	.	-18.9%
CCCn1c(/C=C/c2cc[n+](C)cc2)nc2ccccc21	13.1µM*	-5.9%	-27.7%	14.0%	?
Cc1ccccc1NC(=O)/C=C/c1ccc([N+](=O)[O-])s1	11.7µM*	-20.1%	-15.3%	0.2%	7.38µM*
Cc1cc(C)n(C(C)CC(=O)Nc2ccc(-c3ccno3)cc2)n1 (stereo not drawn)	0.522µM*	-4.6%	-8.9%	-23.9%	?
C[C@H](c1ccccc1)N1C[C@H](COCc2ccccc2)Oc2cc(N3CC[C@@H](O)C3)ccc2S1(=O)=O	.	.	3.0%	.	.
Cc1cccc(-n2cc(CN3CCN(Cc4nccn4C)CC3)c(-c3cccc(F)c3)n2)c1	-11.1%	0.1%	-3.6%	-2.2%	3.29µM*
COc1ccc(C)cc1N(C)C(=O)Cc1c(C(=O)O)n(C)c2ccccc12	0.4%	-0.3%	-0.3%	-3.9%	-2.4%
Nc1ccccc1Sc1c[nH]c2ccccc12	?	0.5%	-8.2%	-16.9%	6.4%
